According to ChEMBL document CHEMBL3988442, “University of Dundee, Small-Polar-MMV Screening Library” (2021):
For some of these results: Results with a measured potency or affinity are listed apart.

Legend:
Design in all cases: scale not given: direction of the effect not stated beside the values
[1] = target: Protein translocase subunit SecA (Escherichia coli (strain K12)) (UniProt P10408); experiment: Assay to Identify E. coli SecA ATPase Inhibitors; format: functional; conditions: 30 µM
[2] = target: T1, Ubiquitin-activating enzyme e1, putative (Leishmania donovani (strain BPK282A1)) (UniProt E9BSI1); experiment: Leishmania donovani Ubiquitin Activating Enzyme (LdE1); format: functional; conditions: 30 µM
T1 sequence (whole entry): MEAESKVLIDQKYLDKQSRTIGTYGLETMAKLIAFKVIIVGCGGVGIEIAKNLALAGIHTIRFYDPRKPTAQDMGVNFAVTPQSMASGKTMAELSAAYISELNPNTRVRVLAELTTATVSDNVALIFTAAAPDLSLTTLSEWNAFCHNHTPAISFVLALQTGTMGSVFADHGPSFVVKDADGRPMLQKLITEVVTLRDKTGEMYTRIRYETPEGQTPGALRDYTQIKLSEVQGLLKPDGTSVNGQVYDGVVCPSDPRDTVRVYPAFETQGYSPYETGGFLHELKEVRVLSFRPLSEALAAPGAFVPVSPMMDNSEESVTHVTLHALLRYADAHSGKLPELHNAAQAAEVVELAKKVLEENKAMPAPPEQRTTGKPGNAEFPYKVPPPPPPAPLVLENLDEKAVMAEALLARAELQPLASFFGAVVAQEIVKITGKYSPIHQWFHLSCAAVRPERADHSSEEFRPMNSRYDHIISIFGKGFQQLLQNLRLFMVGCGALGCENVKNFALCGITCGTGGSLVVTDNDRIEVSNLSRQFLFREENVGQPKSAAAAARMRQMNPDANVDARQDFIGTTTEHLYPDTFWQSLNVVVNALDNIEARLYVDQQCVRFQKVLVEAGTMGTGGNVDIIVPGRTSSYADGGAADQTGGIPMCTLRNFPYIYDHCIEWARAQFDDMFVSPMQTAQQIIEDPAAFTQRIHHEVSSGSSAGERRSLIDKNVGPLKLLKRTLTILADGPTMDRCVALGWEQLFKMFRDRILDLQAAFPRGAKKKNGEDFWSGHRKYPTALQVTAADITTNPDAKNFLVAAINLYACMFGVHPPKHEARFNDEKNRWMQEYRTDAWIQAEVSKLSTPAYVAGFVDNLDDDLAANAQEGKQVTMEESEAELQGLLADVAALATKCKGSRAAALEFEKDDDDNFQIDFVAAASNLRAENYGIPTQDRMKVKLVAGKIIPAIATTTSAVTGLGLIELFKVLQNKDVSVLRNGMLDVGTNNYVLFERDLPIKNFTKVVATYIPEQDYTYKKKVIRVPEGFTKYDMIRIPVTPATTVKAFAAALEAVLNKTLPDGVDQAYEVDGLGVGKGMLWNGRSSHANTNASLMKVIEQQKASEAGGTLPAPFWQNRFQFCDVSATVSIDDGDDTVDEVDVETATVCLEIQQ

[3] = target: AMP-activated protein kinase, AMPK (Homo sapiens) (UniProt P54646+O43741+P54619+Q9UGJ0+Q9Y478+Q13131+Q9UGI9); experiment: AMP-dependent Kinase enzyme assay. An in vitro enzyme assay that detects ADP turnover that is directly proportional to AMPK activity. This uses naive AMPK that is activated during the assay with MK-8722; format: functional; conditions: 30 µM
[4] = target: Sialic acid-binding Ig-like lectin 9 (Homo sapiens) (UniProt Q9Y336); experiment: Hs-Siglec9 ALPHAscreen SOP 20170721; conditions: 10 µM
Sialic acid-binding Ig-like lectin 9 (Homo sapiens), sequence (Q9Y336 whole entry): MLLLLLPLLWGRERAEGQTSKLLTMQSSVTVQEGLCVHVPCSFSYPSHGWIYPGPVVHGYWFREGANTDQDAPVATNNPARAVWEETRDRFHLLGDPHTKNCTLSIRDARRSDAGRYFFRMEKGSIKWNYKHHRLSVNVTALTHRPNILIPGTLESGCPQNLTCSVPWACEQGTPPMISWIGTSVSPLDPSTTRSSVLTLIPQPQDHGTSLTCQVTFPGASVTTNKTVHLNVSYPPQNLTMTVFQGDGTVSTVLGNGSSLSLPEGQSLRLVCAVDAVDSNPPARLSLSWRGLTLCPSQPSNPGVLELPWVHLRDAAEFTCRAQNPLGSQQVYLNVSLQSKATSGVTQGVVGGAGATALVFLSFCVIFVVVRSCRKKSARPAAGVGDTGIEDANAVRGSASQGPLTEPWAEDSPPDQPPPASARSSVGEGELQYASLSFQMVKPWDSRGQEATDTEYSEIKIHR

[5] = test system: Trypanosoma cruzi; experiment: Trypanosoma cruzi phosphomannomutase and mannose-1-phosphate guanylyltransferase assay; format: functional; conditions: 10 µM
[6] = target: T2, Arginase-2, mitochondrial (Homo sapiens) (UniProt P78540); experiment: in vitro enzyme assay to detect the production of urea directly proportional to the activity of Arginase II; format: functional; conditions: 33.3 µM; also: in the data most compounds retested in dose-response had high values
T2 sequence (whole entry): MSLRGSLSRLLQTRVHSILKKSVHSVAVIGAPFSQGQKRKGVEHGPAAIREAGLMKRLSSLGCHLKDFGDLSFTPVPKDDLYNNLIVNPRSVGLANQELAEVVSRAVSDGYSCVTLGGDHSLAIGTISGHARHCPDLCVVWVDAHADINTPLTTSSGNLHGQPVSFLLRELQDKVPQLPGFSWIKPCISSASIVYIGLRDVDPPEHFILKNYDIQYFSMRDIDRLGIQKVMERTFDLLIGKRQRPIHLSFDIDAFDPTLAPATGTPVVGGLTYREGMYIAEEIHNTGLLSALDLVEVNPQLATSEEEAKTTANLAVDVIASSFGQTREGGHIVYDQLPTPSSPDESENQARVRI

[7] = target: T3, Proteasome subunit beta (Trypanosoma cruzi) (UniProt O96673); experiment: Trypanosoma cruzi proteasome chymotrypsin-like activity (TcProtChymo) assay.; also: in the data most compounds retested in dose-response had high values; format: functional; conditions: 9.37 µM
T3 sequence (whole entry): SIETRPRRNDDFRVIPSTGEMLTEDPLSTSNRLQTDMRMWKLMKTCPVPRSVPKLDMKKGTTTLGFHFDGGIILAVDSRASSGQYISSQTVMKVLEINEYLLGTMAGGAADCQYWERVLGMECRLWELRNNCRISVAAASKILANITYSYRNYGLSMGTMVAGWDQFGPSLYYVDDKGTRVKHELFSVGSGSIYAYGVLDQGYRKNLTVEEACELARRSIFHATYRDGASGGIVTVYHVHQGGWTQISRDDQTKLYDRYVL

[8] = species on record: Homo sapiens; experiment: To identify inhibition of the IFN signalling (Jak-Stat) pathway via expression of an eGFP reporter gene under the control of an IFN-stimulated response element (ISRE) containing MxA promoter.; format: functional; conditions: 30 µM
[9] = target: T4, Tyrosyl-tRNA synthetase, putative (Trypanosoma cruzi (strain CL Brener)) (UniProt Q4DSP6); experiment: Trypanosoma cruzi tyrosyl tRNA synthetase (TcYRS) _High Tyrosine SOP; format: functional; conditions: 30 µM; also: in the data most compounds retested in dose-response had high values
T4 sequence (whole entry): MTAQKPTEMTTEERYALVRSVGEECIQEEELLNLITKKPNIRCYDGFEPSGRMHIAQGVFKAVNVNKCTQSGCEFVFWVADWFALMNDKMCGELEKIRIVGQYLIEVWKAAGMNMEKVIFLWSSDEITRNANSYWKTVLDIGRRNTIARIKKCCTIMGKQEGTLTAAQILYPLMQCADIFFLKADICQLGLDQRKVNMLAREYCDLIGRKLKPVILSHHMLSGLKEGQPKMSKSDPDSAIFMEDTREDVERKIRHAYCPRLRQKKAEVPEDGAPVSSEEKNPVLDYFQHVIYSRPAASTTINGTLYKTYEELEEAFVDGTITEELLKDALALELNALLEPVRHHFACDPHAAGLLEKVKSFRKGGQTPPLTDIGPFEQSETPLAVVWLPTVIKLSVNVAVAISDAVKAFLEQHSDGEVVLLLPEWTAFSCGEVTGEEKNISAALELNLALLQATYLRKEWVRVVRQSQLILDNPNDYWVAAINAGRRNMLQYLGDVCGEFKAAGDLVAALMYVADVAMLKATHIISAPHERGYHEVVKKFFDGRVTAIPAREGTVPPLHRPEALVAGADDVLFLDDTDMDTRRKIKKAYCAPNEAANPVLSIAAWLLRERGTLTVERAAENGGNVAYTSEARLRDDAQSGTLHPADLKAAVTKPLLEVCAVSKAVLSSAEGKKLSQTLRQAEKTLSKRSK

[10] = target: T4, Tyrosyl-tRNA synthetase, putative (Trypanosoma cruzi (strain CL Brener)); experiment: Trypanosoma cruzi tyrosyl tRNA synthetase (TcYRS) SOP; format: functional; conditions: 30 µM
[11] = target: Chromo domain-containing protein 1 (Saccharomyces cerevisiae (strain ATCC 204508 / S288c) (Baker's yeast)) (UniProt P32657); experiment: ScCHD-1 Enzyme Inhibition Assay; format: functional; conditions: 30 µM; also: in the data most compounds retested in dose-response had high values
Chromo domain-containing protein 1 (Saccharomyces cerevisiae (strain ATCC 204508 / S288c) (Baker's yeast)), sequence (P32657 whole entry, the tested form may be a part): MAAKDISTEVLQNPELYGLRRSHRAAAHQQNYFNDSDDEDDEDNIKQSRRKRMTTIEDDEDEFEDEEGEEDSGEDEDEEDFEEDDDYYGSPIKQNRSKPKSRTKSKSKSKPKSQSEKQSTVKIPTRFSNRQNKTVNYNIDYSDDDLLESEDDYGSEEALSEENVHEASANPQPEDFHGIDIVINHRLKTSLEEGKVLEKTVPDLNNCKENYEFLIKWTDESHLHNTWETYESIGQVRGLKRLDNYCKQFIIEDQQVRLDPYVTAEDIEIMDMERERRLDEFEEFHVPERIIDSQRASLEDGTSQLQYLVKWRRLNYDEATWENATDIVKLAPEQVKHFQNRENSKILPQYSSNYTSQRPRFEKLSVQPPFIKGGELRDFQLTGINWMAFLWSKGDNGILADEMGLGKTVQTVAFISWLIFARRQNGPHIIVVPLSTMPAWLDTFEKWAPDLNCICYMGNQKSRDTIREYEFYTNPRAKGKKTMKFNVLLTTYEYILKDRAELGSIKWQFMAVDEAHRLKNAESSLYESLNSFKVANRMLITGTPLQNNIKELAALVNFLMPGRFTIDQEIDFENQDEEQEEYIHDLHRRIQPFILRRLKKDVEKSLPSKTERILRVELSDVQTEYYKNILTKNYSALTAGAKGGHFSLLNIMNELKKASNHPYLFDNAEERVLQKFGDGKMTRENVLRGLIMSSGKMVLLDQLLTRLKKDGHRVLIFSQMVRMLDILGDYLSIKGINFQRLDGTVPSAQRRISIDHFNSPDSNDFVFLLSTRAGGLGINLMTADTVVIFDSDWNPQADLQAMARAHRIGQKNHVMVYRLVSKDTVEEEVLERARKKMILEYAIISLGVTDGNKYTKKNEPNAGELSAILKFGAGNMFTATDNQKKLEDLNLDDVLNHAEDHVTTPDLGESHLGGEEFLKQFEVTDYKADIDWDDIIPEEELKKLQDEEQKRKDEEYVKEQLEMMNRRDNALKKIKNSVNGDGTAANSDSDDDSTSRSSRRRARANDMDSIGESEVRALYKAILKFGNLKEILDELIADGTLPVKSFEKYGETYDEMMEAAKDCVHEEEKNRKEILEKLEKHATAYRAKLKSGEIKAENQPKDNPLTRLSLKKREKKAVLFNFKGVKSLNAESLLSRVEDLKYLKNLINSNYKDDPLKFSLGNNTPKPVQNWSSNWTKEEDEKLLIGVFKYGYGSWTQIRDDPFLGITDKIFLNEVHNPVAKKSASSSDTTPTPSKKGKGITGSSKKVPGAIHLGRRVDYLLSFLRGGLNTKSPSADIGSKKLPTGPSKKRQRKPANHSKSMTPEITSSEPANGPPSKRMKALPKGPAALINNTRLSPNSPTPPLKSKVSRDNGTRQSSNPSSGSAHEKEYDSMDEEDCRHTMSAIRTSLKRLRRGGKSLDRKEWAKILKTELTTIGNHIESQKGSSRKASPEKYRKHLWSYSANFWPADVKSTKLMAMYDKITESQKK

Protein translocase subunit SecA (Escherichia coli (strain K12)), sequence (P10408 whole entry): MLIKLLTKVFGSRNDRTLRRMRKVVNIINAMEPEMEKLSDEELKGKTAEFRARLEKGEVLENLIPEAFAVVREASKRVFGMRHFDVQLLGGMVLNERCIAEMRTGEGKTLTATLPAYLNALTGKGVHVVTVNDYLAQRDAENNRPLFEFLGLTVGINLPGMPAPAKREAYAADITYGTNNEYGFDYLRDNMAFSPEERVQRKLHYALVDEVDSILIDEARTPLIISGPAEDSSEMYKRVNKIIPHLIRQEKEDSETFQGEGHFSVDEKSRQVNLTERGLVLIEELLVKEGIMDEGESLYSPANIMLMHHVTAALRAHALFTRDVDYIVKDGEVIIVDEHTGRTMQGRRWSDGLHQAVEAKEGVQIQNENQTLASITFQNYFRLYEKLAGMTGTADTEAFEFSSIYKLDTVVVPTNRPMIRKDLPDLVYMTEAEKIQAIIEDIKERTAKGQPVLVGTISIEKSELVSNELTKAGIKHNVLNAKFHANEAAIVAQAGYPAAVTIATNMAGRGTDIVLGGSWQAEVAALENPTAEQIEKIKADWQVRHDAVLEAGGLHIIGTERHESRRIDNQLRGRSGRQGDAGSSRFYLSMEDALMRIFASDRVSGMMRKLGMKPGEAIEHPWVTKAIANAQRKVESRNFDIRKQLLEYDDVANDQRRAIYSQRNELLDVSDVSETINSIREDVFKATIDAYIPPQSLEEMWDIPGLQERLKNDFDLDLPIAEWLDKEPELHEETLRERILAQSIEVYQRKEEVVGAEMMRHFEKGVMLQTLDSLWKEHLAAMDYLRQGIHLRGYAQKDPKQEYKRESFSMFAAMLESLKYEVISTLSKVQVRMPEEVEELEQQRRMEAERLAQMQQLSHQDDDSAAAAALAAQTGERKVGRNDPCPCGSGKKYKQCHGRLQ

| Compound | Percent Effect [1] [%] | Percent Effect [2] [%] | Percent Effect [3] [%] | Percent Effect [4] [%] | Percent Effect [5] [%] | Percent Effect [6] [%] | Percent Effect [7] [%] | Percent Effect [8] [%] | Percent Effect [9] [%] | Percent Effect [10] [%] | Percent Effect [11] [%] |
| --- | --- | --- | --- | --- | --- | --- | --- | --- | --- | --- | --- |
| Cn1cnc2c1CCN(Cc1nc(Cc3ccccc3)no1)C2 | -2.4 | -7.89 | -7.72 | -0.869 | 3.27 | 4.68 | -0.931 | 1.02 | 11.3 | 6.17 | 3.08 |
| Cc1ccc(CNC(=O)Nc2cc(C(F)(F)F)c[nH]c2=O)cn1 | -3.22 | 6.94 | 7.59 | -6.47 | 0.0972 | 4.42 | 11.6 | -18.5 | 6.32 | 12.8 | -5.05 |
| O=C(Cn1nc(-c2ccc(F)cc2)oc1=O)NCc1ccc(F)cc1 | 0.533 | 10.5 | -7.15 | -1.53 | -7.52 | -6.9 | 13.4 | 21 | 0.49 | 7.32 | -14.3 |
| CN(Cc1ccccc1O)C(=O)NC1CCCN(c2ncccn2)C1 (stereo not given) | -1.53 | 15.8 | 0.343 | -3.02 | -7.89 | -1.53 | 6.01 | 26.3 | 2.45 | 7.32 | -8.65 |
| CN1CCN(C(CNC(=O)CCn2cccn2)c2cccs2)CC1 (stereo not given) | 1.81 | -2.67 | -4.22 | 0.224 | -3.6 | 4.17 | 6.63 | 5.37 | 2.73 | 3.7 | 2.11 |
| COc1ccc(C(=O)N2CCC(Nc3ccc(C)nn3)CC2)c(F)c1 | -1.36 | 1.27 | 3.77 | -1.89 | -4.21 | 2.8 | 12.7 | 25.4 | 7.29 | -2.53 | -10.7 |
| CC(=O)c1cccc(OCCCC(=O)N(C)Cc2ccccn2)c1 | 0.239 | 0 | -2.92 | 15.9 | 4.25 | 2.86 | 10.5 | -7.21 | -0.529 | 4.88 | -9.86 |
| Cc1nc(C)c(CC(=O)N2C[C@H]3CC[C@@H]2CN(C(=O)N(C)C)C3)c(=O)[nH]1 | -12.8 | 0 | -2.11 | -2.97 | -5.18 | -1.74 | -2.49 | 26.8 | -1.07 | -1.24 | -2.75 |
| CCc1cnc(CN2CCCC2c2noc(C3CC3)n2)o1 (stereo not given) | -2.28 | 10.8 | -15.2 | -4.49 | 5.94 | -18.4 | 23.6 | 25.5 | 9.36 | 18.5 | -9.7 |
| Cc1nn(C)c(N2CCOCC2)c1CNCc1nccs1 | -3.96 | 7.89 | -1.27 | 5.34 | 9.4 | 4.21 | 9.86 | 3.23 | 3.43 | 17.1 | -6.95 |
| Cc1ccc(S(=O)(=O)N2CSCC2C(=O)N(C)C2CC2)cc1Cl (stereo not given) | -5.45 | 5.41 | -2.19 | 10.8 | 6.16 | 1.74 | 7.47 | 5.7 | 0 | 3.7 | -5.33 |
| CCn1cc(Br)c(C(=O)NCc2cccnc2)n1 | -2.44 | 7.79 | -1.81 | 5.82 | 0.885 | -9.65 | 19.3 | 3.08 | 7.53 | 16.1 | -1.44 |
| CCn1c(C)nnc1CN(C)C1CCN(Cc2nccn2C)C1 (stereo not given) | 2.98 | 10.8 | -6.53 | -4.6 | -8.7 | 2.23 | 11.8 | 16.4 | 9.68 | 16.1 | -3.99 |
| CN(C)S(=O)(=O)N1C[C@H](Oc2cccnc2)[C@H]2OCCC[C@H]21 | -5.31 | 5.2 | 74 | -1.91 | -0.69 | -4.52 | 3.65 | 10.9 | 0 | -1.28 | -8.75 |
| Cc1noc(C)c1C(=O)N1CCCC1c1c(C)nn(C)c1Cl (stereo not given) | -4.44 | 7.59 | -2.1 | 8.04 | 5.38 | -4.56 | -1.72 | 4.02 | 2.46 | 8.86 | -0.777 |
| O=C(NCc1cncc2c1CCN(Cc1cccc(F)c1)C2)C1CC1 | -4.48 | 0 | 5.3 | 4.67 | -3.97 | -5.59 | 7.96 | 9.89 | -5.21 | 6.17 | 2.56 |
| CC(Cn1cccn1)NC(=O)NCCc1ccc(Cl)s1 (stereo not given) | -0.239 | 22.8 | 0.135 | -8.1 | -0.283 | 1.52 | 9.75 | 5.52 | 3.45 | 16.5 | -2.95 |
| Cc1nc(C)n(CC2CCCCN2CCC(=O)Nc2cc(C)on2)n1 (stereo not given) | -3.16 | 6.33 | 3.99 | 1.14 | -1.13 | -0.645 | 11 | 5.13 | -7.29 | 12.7 | -9.87 |
| Cc1ccc(CNC(=O)CCSCc2csc(C)n2)cn1 | -2.98 | 17.7 | -1.48 | -3.29 | 1.42 | 4.18 | 0.0819 | 8.57 | 0.493 | 8.86 | -3.92 |
| CN(c1ccc(C(C)(C)C)cc1)S(=O)(=O)c1cc(C(=O)O)cs1 | -2.58 | -2.7 | -8.07 | 8.29 | -3.11 | 2.4 | -1.08 | -8.15 | -1.48 | 1.24 | 1.18 |
